Each structure is given as a SMILES string. This is part of a sample that, as a whole, favours compounds with a hit. Of some 83,000 tested, about 20% had one in any assay.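 Treatment: one concentration, 48 hours, 96-well format. Scoring: percent growth, with anything below 10 considered active.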 The source made the active and inactive calls.

The assay concerns OVCAR-8 ovarian. The assay is described as follows: NCI-60 one-dose screen, 48 h (100 = growth as untreated, 0 = no growth, -100 = all killed). The following applies: 10 µM unless noted. The procedure: Growth inhibition of the OVCAR-8 human tumor cell line is measured as a screen for anti-cancer activity. Cells are grown in 96 well plates and exposed to the test compound for 48 hours. Compounds are tested at a single concentration, which is 10^-5 M for most compounds. The reported endpoint is percent growth (GI% or GIPRCNT), where numbers from 0 - 100% represent growth inhibition, and numbers from -100% - 0 represent cell death. For example, a value of 40 represents 60% growth inhibition. A value of 0 means no net growth occurred over the course of the experiment. A value of -40 indicates 40% of cells at the beginning of the experiment died by the end of the experiment. A value of -100 means all cells are dead at the end of the experiment.
NCI-60 Human Tumor Cell Lines Screen was performed using the standard one-dose NCI protocol, which is described in more detail at https://dtp.cancer.gov/discovery_development/nci-60/default.htm.
Compounds with GIPRCNT values below 10 were considered active. Activity score was based on GIPRCNT using the following formula: […]
Score is 0 for GIPRCNT values of 100 or above, 50 for GIPRCNT values of 0, and 100 for GIPRCNT values of -100.
As for `CCNC(=O)Oc1ccc(/C(=C(/CC)Cc2ccccc2)c2ccc(OCCN3CCCC3)cc2)cc1`, the growth is 94.1% (inactive).
The same measure for `Cc1ccc(CNc2c3ccccc3nc3ccccc23)cc1`: 21.8% (inactive).
For the molecule `COc1cccc(CNc2c3ccccc3nc3ccccc23)c1`, the growth is 31.9% (inactive).
The same measure for `Nc1[nH]n2cc(-c3ccc(F)cc3)nc2c1N=Nc1ccc(S(N)(=O)=O)cc1`: 79% (inactive); for `COc1ccc(/C=C/C(c2cc(OC)c(OC)c(OC)c2)n2cncn2)cc1` (stereo not given): 52.2% (inactive); for `O=C1Nc2ccccc2/C1=C/c1cccn1C(=O)c1ccc(Cl)s1`: 75.3% (inactive).
The figure for `COC(=O)c1c2c(n3ccccc13)C(=O)c1ccccc1C2=O` is 45% (inactive).
The figure for `Cc1ccc(NC(=O)Cn2c(Br)nc3c2c(=O)n(C)c(=O)n3C)cc1` is 28.4% (inactive); for `Fc1cccc(-c2ccc3c(c2)C2(CCNCC2)CN3)c1` it is 108% (inactive); for `c1ccc2c(c1)CCCc1nnc3nc4ccccc4n3c1-2` it is 38.5% (inactive).
Turning to `COc1cc(-c2nc3cc(Cl)c(Cl)cc3[nH]2)ccc1OCC(=O)N=Nc1c(O)[nH]c2ccc(Cl)cc12`, the growth was 2.5% (active).
The figure for `C=C1C(=O)O[C@H]2[C@H]1CC/C(COC(=O)c1ccc(C(=O)O)s1)=C\CC[C@@]1(C)O[C@@H]21` is 17.9% (inactive); for `COC(=O)c1cc(Br)ccc1O` it is 103% (inactive); for `Cc1ccc2nc(NC(=O)CSc3nc(-c4ccccc4)c(C#N)c4nnnn34)sc2c1` it is 108% (inactive).
For the molecule `COc1ccc(Cn2cc3c(c2-c2ccccc2)CCc2cnoc2-3)cc1`, the growth is 19.9% (inactive).
As for `Nc1nc2c(c3ncccc13)C(c1cccc(Cl)c1)Cc1ncccc1-2` (stereo not given), the growth was 23.8% (inactive).
The figure for `O=[N+]([O-])c1cc(NS(=O)(=O)c2ccccc2)ccc1NS(=O)(=O)c1ccccc1` is 93% (inactive); for `O=C(O)[C@@H](Cc1ccc2ccccc2c1)NC(=O)n1c2ccccc2c2ccccc21` it is 21.2% (inactive); for `CCOC(=O)C(=CNc1cnc(Nc2ccc(N3CCOCC3)cc2)nc1Oc1ccc(OC)cc1)C(=O)OCC` it is 43.1% (inactive).
The figure for `C=CC(=O)Nc1ccc(Oc2nccc(Nc3nnc(-c4ccc(C)cc4)s3)n2)cc1` is 81.4% (inactive); for `C=C(C)[C@@H]1CC[C@]2(C)[C@H](CC=C3[C@@H]4CC(C)(C)CC[C@]4(CO)CC[C@]32C)[C@@]1(C)CCCN` it is -85.1% (active).
With `COc1cc(-c2nc3sccn3c2-c2ccnc(NCCNS(=O)(=O)c3ccc(Cl)cc3)n2)ccc1F`, the growth was 12.3% (inactive).
The same measure for `COc1ccc(C2=NN(C(C)=O)C(c3cn(-c4ccccc4)nc3-c3ccc(Cl)cc3)C2)cc1` (stereo not given): 17.1% (inactive); for `Cc1ccc(S(=O)(=O)Oc2ccc3sc4cccc(NCCN(C)C)c4c(=O)c3c2)cc1`: -67.3% (active); for `Nc1ncnc2c1N=C(c1ccc3c(c1)OCO3)CC(c1cccc(Nc3ccnc4cc(C(F)(F)F)ccc34)c1)N2` (stereo not given): 67.7% (inactive).
Take `O=C1/C(=C2\SC(=S)N(C3CC3)C2=O)SC(=S)N1C1CC1`: the growth is 103% (inactive).
For `CCCn1cnc2c(c1=N)C(c1ccc(F)cc1)c1sc3c(F)cccc3c1O2` (stereo not given), the growth is 59.1% (inactive).
In the case of `C#CC#CC#CC#CC#CC#CC#CC#CC[C@@H]1OC[C@@H](COC(=O)O[C@@H](C(=O)O[C@H]2C[C@@]3(O)[C@@H](OC(=O)c4ccccc4)[C@@H]4[C@]5(OC(C)=O)CO[C@@H]5C[C@H](O)[C@@]4(C)C(=O)[C@H](OC(C)=O)C(=C2C)C3(C)C)[C@@H](NC(=O)c2ccccc2)c2ccccc2)O1`, the growth is 94.7% (inactive).
The figure for `CCN1C(=O)N(CC)C2C1NN=c1s/c(=C3\C(=O)N(CCC(C)C)c4ccccc43)c(=O)n12` (stereo not given) is 9.81% (active); for `CN(C)c1ccc(-c2nc(-c3ccccc3)c(-c3ccccc3)[nH]2)cc1` it is 96.9% (inactive); for `NC1=Nc2cc(OCCCCN3Cc4ccccc4C3)c(OCC3CC3)cc2C12CCCC2` it is 45.1% (inactive).
The same measure for `CN(Cc1cnc2nc(N)nc(N)c2n1)c1ccc(C(=O)NC(CCC(=O)O)C(=O)O)cc1Br` (stereo not given): 45.5% (inactive); for `O=C1/C=C/[C@@H](O)[C@@H]2C[C@@H](O)C[C@H]2/C=C/CCC[C@H](CCO)O1`: 11% (inactive); for `CCOC(=O)c1cc(C(=O)c2cc(OC)c(OC)c(OC)c2)n2ccccc12`: 33.2% (inactive).
Regarding `COc1ccc(-c2cc(-c3ccccc3)nc(N3CCN(CCNc4ccnc5cc(Cl)ccc45)CC3)n2)cc1`, the growth is -81% (active).
Take `CCc1ccc(CCC(=O)Nc2ncc(Cc3cc(Cl)ccc3Cl)s2)o1`: the growth was 19.2% (inactive).
As for `Fc1ccc(Cn2cc(CSc3nc4ccccc4o3)nn2)cc1`, the growth was 102% (inactive).
For the molecule `Cc1cccc(N2CCC(=O)NC2=S)c1`, the growth is 99.9% (inactive).
The figure for `Cn1cc(-c2ccc(-c3cn(C)c4ccc(Cl)cc34)[nH]2)c2cc(Cl)ccc21` is -5.8% (active); for `COc1ccc(-c2nn(-c3ccccc3)cc2/C=C/C(=O)NNC(=O)Nc2ccc(C)cc2)cc1` it is 98.1% (inactive).

(Values after PubChem BioAssay (NCI).)
